Test results reported in doi:10.1101/2024.03.05.583629.

Biological target: pT7_6His-AlfaTag-ZIF268 (human, UniProt P18146 335-423)
Assay: PADIT-seq
Details: dsDNA, one strand shown

Sequence | binding signal
CTCGAGGATATCAAGATCTGGCCTCGGCGCGTGGTGCGGAACCTCTAGCTAGCCGACTCACTATAGGGATAATCGCCCTGAGCAAAGACC | 0.41 ± 0.0906 log2FC
CTCGAGGATATCAAGATCTGGCCTCGGCCGGTGGGCGGGAACCTCTAGCTAGCCGACTCACTATAGGGATAATCGCCCTGAGCAAAGACC | 1.3 ± 0.0687 log2FC
CTCGAGGATATCAAGATCTGGCCTCGGCGCGTGGATGGGAACCTCTAGCTAGCCGACTCACTATAGGGATAATCGCCCTGAGCAAAGACC | 0.000457 ± 0.106 log2FC
CTCGAGGATATCAAGATCTGGCCTCGGCAGACCACGCGGAACCTCTAGCTAGCCGACTCACTATAGGGATAATCGCCCTGAGCAAAGACC | 0.0219 ± 0.102 log2FC
CTCGAGGATATCAAGATCTGGCCTCGGCGCGTGGTAGGGAACCTCTAGCTAGCCGACTCACTATAGGGATAATCGCCCTGAGCAAAGACC | 0.402 ± 0.089 log2FC
CTCGAGGATATCAAGATCTGGCCTCGGCGCGTGGTGAGGAACCTCTAGCTAGCCGACTCACTATAGGGATAATCGCCCTGAGCAAAGACC | 0.258 ± 0.102 log2FC
CTCGAGGATATCAAGATCTGGCCTCGGCCGCCCACAAGGAACCTCTAGCTAGCCGACTCACTATAGGGATAATCGCCCTGAGCAAAGACC | 0.545 ± 0.102 log2FC
CTCGAGGATATCAAGATCTGGCCTCGGCCCGTGGGCGGGAACCTCTAGCTAGCCGACTCACTATAGGGATAATCGCCCTGAGCAAAGACC | 3.06 ± 0.0841 log2FC
CTCGAGGATATCAAGATCTGGCCTCGGCCGCCCTCGCGGAACCTCTAGCTAGCCGACTCACTATAGGGATAATCGCCCTGAGCAAAGACC | 0.0695 ± 0.102 log2FC
CTCGAGGATATCAAGATCTGGCCTCGGCGCGGTGGCGGGAACCTCTAGCTAGCCGACTCACTATAGGGATAATCGCCCTGAGCAAAGACC | 0.175 ± 0.118 log2FC
CTCGAGGATATCAAGATCTGGCCTCGGCGCGCTGGCGGGAACCTCTAGCTAGCCGACTCACTATAGGGATAATCGCCCTGAGCAAAGACC | 0.0489 ± 0.154 log2FC
CTCGAGGATATCAAGATCTGGCCTCGGCGCGTGGTCTGGAACCTCTAGCTAGCCGACTCACTATAGGGATAATCGCCCTGAGCAAAGACC | 0.117 ± 0.101 log2FC
CTCGAGGATATCAAGATCTGGCCTCGGCCGCCCACATGGAACCTCTAGCTAGCCGACTCACTATAGGGATAATCGCCCTGAGCAAAGACC | 1.03 ± 0.0882 log2FC
CTCGAGGATATCAAGATCTGGCCTCGGCCGCTGCCGCGGAACCTCTAGCTAGCCGACTCACTATAGGGATAATCGCCCTGAGCAAAGACC | 0.0482 ± 0.0994 log2FC
CTCGAGGATATCAAGATCTGGCCTCGGCCGCCCATGGGGAACCTCTAGCTAGCCGACTCACTATAGGGATAATCGCCCTGAGCAAAGACC | 0.0348 ± 0.099 log2FC
CTCGAGGATATCAAGATCTGGCCTCGGCGCGTGGAGAGGAACCTCTAGCTAGCCGACTCACTATAGGGATAATCGCCCTGAGCAAAGACC | 0.18 ± 0.105 log2FC
CTCGAGGATATCAAGATCTGGCCTCGGCGTGTGGGCGGGAACCTCTAGCTAGCCGACTCACTATAGGGATAATCGCCCTGAGCAAAGACC | 3.29 ± 0.0753 log2FC
CTCGAGGATATCAAGATCTGGCCTCGGCGCGTGGTCCGGAACCTCTAGCTAGCCGACTCACTATAGGGATAATCGCCCTGAGCAAAGACC | 0.192 ± 0.0971 log2FC
CTCGAGGATATCAAGATCTGGCCTCGGCGCGTGGGGCGGAACCTCTAGCTAGCCGACTCACTATAGGGATAATCGCCCTGAGCAAAGACC | 0.735 ± 0.107 log2FC
CTCGAGGATATCAAGATCTGGCCTCGGCGCGAGGGCGGGAACCTCTAGCTAGCCGACTCACTATAGGGATAATCGCCCTGAGCAAAGACC | 0.751 ± 0.109 log2FC
CTCGAGGATATCAAGATCTGGCCTCGGCCGCCTCCGCGGAACCTCTAGCTAGCCGACTCACTATAGGGATAATCGCCCTGAGCAAAGACC | 0.383 ± 0.0978 log2FC
CTCGAGGATATCAAGATCTGGCCTCGGCGCGTGGTCGGGAACCTCTAGCTAGCCGACTCACTATAGGGATAATCGCCCTGAGCAAAGACC | 0.471 ± 0.1 log2FC
CTCGAGGATATCAAGATCTGGCCTCGGCGCGTGGGACGGAACCTCTAGCTAGCCGACTCACTATAGGGATAATCGCCCTGAGCAAAGACC | 1.73 ± 0.101 log2FC
CTCGAGGATATCAAGATCTGGCCTCGGCCGCCCAGACGGAACCTCTAGCTAGCCGACTCACTATAGGGATAATCGCCCTGAGCAAAGACC | 0.0722 ± 0.0958 log2FC
CTCGAGGATATCAAGATCTGGCCTCGGCACATGGGCGGGAACCTCTAGCTAGCCGACTCACTATAGGGATAATCGCCCTGAGCAAAGACC | 0.18 ± 0.0881 log2FC
CTCGAGGATATCAAGATCTGGCCTCGGCGCGGCGGCGGGAACCTCTAGCTAGCCGACTCACTATAGGGATAATCGCCCTGAGCAAAGACC | 0.141 ± 0.11 log2FC
